Assay results reported in PubChem BioAssay (NCI).
Several values for one entry are separate records, joined by “and”; a condition that tells them apart may be missing. Equal values may be shown once. The panel holds about 83,000 compounds, 20% with a hit somewhere; the sample as a whole holds those more often.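 Cell lines were cultured in 96-well plates, exposed to a single compound concentration, and assessed for percent growth 48 hours later.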 Activity calls are given as the source filed them. How the source made its calls: active means growth percent below 10; inactive means the rest.

Tests used:
Assay in all cases: NCI-60 one-dose screen, 48 h (100 = growth as untreated, 0 = no growth, -100 = all killed)
Conditions in all cases: 10 µM unless noted
T-47D breast = tested on: T-47D breast
BT-549 breast = tested on: BT-549 breast
SW-620 colon = tested on: SW-620 colon
MCF7 breast = tested on: MCF7 breast
HCT-116 colon = tested on: HCT-116 colon
HCC-2998 colon = tested on: HCC-2998 colon
KM12 colon = tested on: KM12 colon
MDA-MB-435 melanoma = tested on: MDA-MB-435 melanoma

Compound	growth (T-47D breast)	growth (BT-549 breast)	growth (SW-620 colon)	growth (MCF7 breast)	growth (HCT-116 colon)	growth (HCC-2998 colon)	growth (KM12 colon)	growth (MDA-MB-435 melanoma)
CC1(C)C=Cc2c(ccc3c2[N+]([O-])=C2C3=C[C@@]34NC(=O)[C@]5(CCCN5C3=O)C[C@@H]4C2(C)C)O1	53.2% (inactive)	39.8% (inactive)	12.9% (inactive)	17.9% (inactive)	17.4% (inactive)	78.1% (inactive)	47.5% (inactive)	–
O=CC1(c2ccccc2)CCN(Cc2ccccc2)CC1	–	106% (inactive)	–	103% (inactive)	102% (inactive)	101% (inactive)	101% (inactive)	–
CC1(C)N(Nc2ccccc2)C(=O)C2CCCN21 (stereo not drawn)	56.8% (inactive)	13.6% (inactive)	62.5% (inactive)	80.1% (inactive)	12.1% (inactive)	88.1% (inactive)	15.7% (inactive)	12.5% (inactive)
CCCC[C@@H]1CCN2C[C@@H](O)[C@@H](O)[C@@H]2[C@H]1O	–	–	–	111% [100 µM] (inactive) and 89.6% [100 µM] (inactive)	–	–	–	–
CC12CCC3C(CCC4CC(O)CCC43C)C1CCC2=O (stereo not drawn)	113% (inactive)	113% (inactive)	109% (inactive)	116% (inactive)	88.6% (inactive)	99.2% (inactive)	98.9% (inactive)	97.7% (inactive)
CN(N)/N=N/c1nc[nH]c1[N+](=O)[O-]	–	–	–	69.6% [100 µM] (inactive) and 35% [100 µM] (inactive)	–	–	–	–
CCOC(=O)C1C(c2ccco2)C2(C#N)C(=N)OC1(C)C2(C#N)C#N (stereo not drawn)	–	–	–	45.1% [100 µM] (inactive) and 0.896% [100 µM] (active)	–	–	–	–
CC(C)COC(=O)Cc1ccccc1	–	108% (inactive)	107% (inactive)	106% (inactive)	105% (inactive)	107% (inactive)	105% (inactive)	106% (inactive)
C=C1C(=O)OC2/C=C(\C)CC/C=C(/C)CC(OC(=O)/C(=C/CO)CO)C12 (stereo not drawn)	–	–	–	-85% [100 µM] (active) and -68.3% [100 µM] (active)	–	–	–	–
O=C(O)CNCP(=O)(O)O	111% (inactive)	–	110% (inactive)	96.2% (inactive)	103% (inactive)	99.2% (inactive)	113% (inactive)	–
COc1c(O)cc2c(c1OC)-c1ccc(SC)c(=O)cc1C(NC(C)=O)CC2 (stereo not drawn)	81.9% (inactive)	-9.83% (active)	22.9% (inactive)	13.3% (inactive)	4.98% (active)	-21.5% (active)	-41.1% (active)	-47.2% (active)
O=C/C=C/c1ccco1	107% (inactive)	104% (inactive)	104% (inactive)	96% (inactive)	90% (inactive)	106% (inactive)	97.6% (inactive)	106% (inactive)
CO[C@@H]([CH2][Hg][O]C(=O)c1ccccc1)[C@@H]([CH2][Hg][O]C(=O)c1ccccc1)OC	87.7% (inactive)	110% (inactive)	66.1% (inactive)	46.4% (inactive)	-60.5% (active)	118% (inactive)	101% (inactive)	–
O=[N+]([O-])c1cc(Cl)c(Cl)c([N+](=O)[O-])c1Cl	0.463% (active)	96.8% (inactive)	-61.9% (active)	20.1% (inactive)	-77.1% (active)	109% (inactive)	26% (inactive)	89.3% (inactive)
CCOC(=O)c1cncn1C(C)c1ccccc1 (stereo not drawn)	–	100% (inactive)	115% (inactive)	114% (inactive)	106% (inactive)	118% (inactive)	104% (inactive)	108% (inactive)
